# Experimental data: publication PMC7862700, “An all-to-all approach to the identification of sequence-specific readers for epigenetic DNA modifications on cytosine”
# Assays:
# Assay in all cases: DAPPL (digital affinity profiling via proximity ligation, sequencing); 10 mM Tris-HCl pH 7.5, 50 mM NaCl, 1 mM DTT, 4% glycerol, room temperature, 30 min; GST-TFs on glutathione beads, 16-mer random dsDNA library, 0.1% formaldehyde crosslink after washing; high values mean tight binding
# Conditions in all cases: protein: recombinant; tags: N-terminal GST; dsDNA, one strand shown
# FLI1 = target: T1, FLI1 (Homo sapiens, UniProt Q01543 1-452)
# T1 sequence: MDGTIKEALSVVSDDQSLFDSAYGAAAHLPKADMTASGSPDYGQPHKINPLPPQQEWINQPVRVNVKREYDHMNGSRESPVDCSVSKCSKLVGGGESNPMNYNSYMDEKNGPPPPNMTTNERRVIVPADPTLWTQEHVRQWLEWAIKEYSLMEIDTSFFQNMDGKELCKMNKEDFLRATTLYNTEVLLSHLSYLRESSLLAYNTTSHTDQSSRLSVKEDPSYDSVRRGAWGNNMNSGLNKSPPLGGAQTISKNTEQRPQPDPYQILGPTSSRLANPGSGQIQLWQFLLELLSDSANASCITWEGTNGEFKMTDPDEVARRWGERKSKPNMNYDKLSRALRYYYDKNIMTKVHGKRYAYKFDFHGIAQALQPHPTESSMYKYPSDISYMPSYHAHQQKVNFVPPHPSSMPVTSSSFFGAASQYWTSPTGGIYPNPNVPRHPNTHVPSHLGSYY
# Method in brief: (§1)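 Binding signal is each hexamer's read frequency for a factor divided by its frequency in the tag-only sample. The factors were GST-fused human transcription factors from yeast, captured on glutathione beads, DNA-barcoded and pooled with that sample. Pools were incubated with 200 nmole of a random double-stranded 16-mer DNA library in Tris/NaCl/DTT/glycerol buffer at room temperature for 30 min, then washed, crosslinked with 0.1% formaldehyde, proximity-ligated with BsaI/T4 ligase (1 h, 37 °C), PCR-amplified and sequenced on an Illumina NextSeq500.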
# ELK1 = target: T2, ELK1 (Homo sapiens, UniProt P19419 1-428)
# T2 sequence: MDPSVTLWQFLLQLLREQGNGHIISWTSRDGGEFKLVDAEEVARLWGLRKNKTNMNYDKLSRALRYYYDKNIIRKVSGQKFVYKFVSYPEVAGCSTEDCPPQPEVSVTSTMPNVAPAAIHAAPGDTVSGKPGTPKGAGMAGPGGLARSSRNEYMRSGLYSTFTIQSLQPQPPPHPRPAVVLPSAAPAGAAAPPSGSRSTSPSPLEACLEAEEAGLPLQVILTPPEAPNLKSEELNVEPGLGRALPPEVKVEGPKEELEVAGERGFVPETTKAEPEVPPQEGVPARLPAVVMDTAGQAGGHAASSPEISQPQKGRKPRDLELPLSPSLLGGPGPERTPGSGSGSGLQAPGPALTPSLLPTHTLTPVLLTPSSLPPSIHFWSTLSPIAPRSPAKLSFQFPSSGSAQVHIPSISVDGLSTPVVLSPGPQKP
# Method in brief: as §1
# GABPA = target: T3, GABPA (Homo sapiens, UniProt Q06546 1-454)
# T3 sequence: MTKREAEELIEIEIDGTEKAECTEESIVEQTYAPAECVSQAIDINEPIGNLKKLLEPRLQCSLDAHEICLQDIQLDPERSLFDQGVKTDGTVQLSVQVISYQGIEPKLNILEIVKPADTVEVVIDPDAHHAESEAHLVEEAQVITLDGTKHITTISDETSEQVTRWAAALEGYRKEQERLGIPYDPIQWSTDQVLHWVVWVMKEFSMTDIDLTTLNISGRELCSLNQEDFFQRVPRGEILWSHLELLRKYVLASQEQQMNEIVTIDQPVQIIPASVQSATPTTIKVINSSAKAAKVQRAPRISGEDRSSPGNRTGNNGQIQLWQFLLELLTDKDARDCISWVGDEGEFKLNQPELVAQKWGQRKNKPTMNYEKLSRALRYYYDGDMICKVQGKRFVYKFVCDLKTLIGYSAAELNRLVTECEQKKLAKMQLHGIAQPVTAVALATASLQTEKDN
# Method in brief: as §1
# ERG = target: T4, ERG (Homo sapiens, UniProt P11308 1-479)
# T4 sequence: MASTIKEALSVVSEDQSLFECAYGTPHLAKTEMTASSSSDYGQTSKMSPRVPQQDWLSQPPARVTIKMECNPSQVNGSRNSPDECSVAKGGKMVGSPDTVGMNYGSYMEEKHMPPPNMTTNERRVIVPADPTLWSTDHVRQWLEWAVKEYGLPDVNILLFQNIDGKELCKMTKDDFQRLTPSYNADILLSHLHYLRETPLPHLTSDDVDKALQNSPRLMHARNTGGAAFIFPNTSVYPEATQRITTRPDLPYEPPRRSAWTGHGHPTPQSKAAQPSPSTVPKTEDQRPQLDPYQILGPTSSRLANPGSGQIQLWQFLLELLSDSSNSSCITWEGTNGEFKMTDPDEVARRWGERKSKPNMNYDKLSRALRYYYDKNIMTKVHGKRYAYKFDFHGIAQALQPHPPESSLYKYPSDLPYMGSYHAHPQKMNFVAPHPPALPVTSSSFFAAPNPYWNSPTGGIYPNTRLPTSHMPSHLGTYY
# Method in brief: as §1
# ELF1 = ELF1 (Homo sapiens, UniProt P32519 1-619)
# Method in brief: as §1
# EHF = target: T5, EHF (Homo sapiens, UniProt Q9NZC4 1-300)
# T5 sequence: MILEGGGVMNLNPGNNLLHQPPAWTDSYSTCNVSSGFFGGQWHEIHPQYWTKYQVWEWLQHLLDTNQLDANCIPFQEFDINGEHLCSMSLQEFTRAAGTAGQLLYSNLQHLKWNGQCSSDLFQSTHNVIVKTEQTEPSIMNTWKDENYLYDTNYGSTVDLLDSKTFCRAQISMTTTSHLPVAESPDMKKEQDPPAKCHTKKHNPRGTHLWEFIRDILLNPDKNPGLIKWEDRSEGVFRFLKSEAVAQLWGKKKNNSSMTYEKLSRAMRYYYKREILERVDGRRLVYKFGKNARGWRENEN
# Method in brief: as §1
# SPI1 = SPI1 (Homo sapiens, UniProt P17947 1-270)
# Method in brief: as §1
# SPIB = SPIB (Homo sapiens, UniProt Q01892 1-262)
# Method in brief: as §1
# ELK3 = target: T6, ELK3 (Homo sapiens, UniProt P41970 1-407)
# T6 sequence: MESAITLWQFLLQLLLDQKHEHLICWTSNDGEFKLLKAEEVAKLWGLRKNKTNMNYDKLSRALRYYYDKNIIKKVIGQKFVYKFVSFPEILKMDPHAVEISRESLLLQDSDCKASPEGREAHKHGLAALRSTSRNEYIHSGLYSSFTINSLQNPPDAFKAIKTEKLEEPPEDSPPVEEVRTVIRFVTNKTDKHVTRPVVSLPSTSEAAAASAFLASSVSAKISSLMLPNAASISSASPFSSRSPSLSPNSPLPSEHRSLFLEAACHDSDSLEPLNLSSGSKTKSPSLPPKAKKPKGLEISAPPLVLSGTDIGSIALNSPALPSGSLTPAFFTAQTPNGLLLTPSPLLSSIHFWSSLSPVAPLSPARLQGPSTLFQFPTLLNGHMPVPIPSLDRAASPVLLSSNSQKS
# Method in brief: as §1
# FEV = target: T7, FEV (Homo sapiens, UniProt Q99581 1-238)
# T7 sequence: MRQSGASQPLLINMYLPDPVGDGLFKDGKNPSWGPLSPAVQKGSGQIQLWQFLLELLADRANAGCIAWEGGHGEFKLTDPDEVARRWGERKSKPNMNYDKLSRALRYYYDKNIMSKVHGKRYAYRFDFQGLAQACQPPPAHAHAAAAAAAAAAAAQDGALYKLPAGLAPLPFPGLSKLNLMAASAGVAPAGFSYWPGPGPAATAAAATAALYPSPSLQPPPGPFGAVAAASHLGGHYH
# Method in brief: as §1
# SPIB, sequence (Q01892 whole entry): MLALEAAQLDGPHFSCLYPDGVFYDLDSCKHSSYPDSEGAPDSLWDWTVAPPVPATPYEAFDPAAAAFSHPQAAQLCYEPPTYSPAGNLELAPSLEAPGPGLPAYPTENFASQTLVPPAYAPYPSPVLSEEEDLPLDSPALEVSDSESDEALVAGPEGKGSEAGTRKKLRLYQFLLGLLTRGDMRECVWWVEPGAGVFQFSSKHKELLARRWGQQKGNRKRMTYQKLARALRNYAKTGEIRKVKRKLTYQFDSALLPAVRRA
# ELF1, sequence (P32519 whole entry): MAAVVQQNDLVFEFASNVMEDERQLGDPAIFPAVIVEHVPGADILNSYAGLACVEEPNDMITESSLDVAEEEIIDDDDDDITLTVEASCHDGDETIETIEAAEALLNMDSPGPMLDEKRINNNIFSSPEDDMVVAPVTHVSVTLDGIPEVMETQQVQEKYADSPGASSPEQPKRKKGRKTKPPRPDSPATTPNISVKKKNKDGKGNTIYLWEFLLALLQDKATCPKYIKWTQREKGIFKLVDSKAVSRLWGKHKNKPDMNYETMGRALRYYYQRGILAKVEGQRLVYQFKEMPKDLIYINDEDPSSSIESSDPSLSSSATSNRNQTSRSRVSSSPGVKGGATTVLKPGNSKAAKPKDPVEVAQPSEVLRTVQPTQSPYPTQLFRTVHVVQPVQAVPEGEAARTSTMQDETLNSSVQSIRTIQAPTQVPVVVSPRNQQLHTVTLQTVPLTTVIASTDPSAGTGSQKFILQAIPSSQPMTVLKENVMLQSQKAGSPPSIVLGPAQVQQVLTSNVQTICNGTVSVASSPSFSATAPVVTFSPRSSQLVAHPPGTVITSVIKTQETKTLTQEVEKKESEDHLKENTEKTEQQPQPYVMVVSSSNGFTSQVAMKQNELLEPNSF
sequence,measurement,setting,value
ACCACG,binding signal,FLI1,"1.14 fold enrichment (6-mer frequency, TF over GST control)"
same,binding signal,ELK1,"1.16 fold enrichment (6-mer frequency, TF over GST control)"
same,binding signal,GABPA,"1.09 fold enrichment (6-mer frequency, TF over GST control)"
same,binding signal,ERG,"1.06 fold enrichment (6-mer frequency, TF over GST control)"
same,binding signal,ELF1,"1.18 fold enrichment (6-mer frequency, TF over GST control)"
same,binding signal,EHF,"1.04 fold enrichment (6-mer frequency, TF over GST control)"
same,binding signal,SPI1,"1.01 fold enrichment (6-mer frequency, TF over GST control)"
same,binding signal,SPIB,"1.04 fold enrichment (6-mer frequency, TF over GST control)"
same,binding signal,ELK3,"1.08 fold enrichment (6-mer frequency, TF over GST control)"
same,binding signal,FEV,"1.05 fold enrichment (6-mer frequency, TF over GST control)"
